# Unmarked numbers belong to inactive results. The rule behind the calls is not given here.
# Test system: Rolipram
# Assay: selectivity profile over receptors, transporters, CYPs – biochemical, Ricerca HitProfilingScreen, CYP450, set 2, selectivity assay for GPR7 antagonist project, profiling panel (AID 540345)
# Conditions: Ricerca radioligand binding/CYP panel, at 10 µM, stronger effect = higher value
smiles,measurement,value
COc1ccc(Oc2c(Cl)cnn(C3c4ccccc4-c4ccccc43)c2=O)cc1,inhibition,5%

# From PubChem BioAssay AID540345 (The Scripps Research Institute Molecular Screening Center, 2011)
